Bioassay records from PubChem BioAssay.
ABCB6 inh 2: blocks the human ABCB6 transporter. K562-ABCB6 porphyrin accumulation, flow cytometry, 1 h; stronger effect = lower value. hit rate 0.19% among 360,000. fluorescence ratio to DMSO, % at 10 µM. Q9NP58. AID 602162;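 active = fluorescence ratio to DMSO below 75%, the collection mean minus 3 SD; inconclusive = too few cells collected in the well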;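 also: signal is porphyrin accumulated inside mitochondria; 100% equals median channel fluorescence of DMSO control wells; lower ratio means ABCB6 inhibition with less porphyrin fluorescence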
Target sequence (Q9NP58 whole entry, looked up): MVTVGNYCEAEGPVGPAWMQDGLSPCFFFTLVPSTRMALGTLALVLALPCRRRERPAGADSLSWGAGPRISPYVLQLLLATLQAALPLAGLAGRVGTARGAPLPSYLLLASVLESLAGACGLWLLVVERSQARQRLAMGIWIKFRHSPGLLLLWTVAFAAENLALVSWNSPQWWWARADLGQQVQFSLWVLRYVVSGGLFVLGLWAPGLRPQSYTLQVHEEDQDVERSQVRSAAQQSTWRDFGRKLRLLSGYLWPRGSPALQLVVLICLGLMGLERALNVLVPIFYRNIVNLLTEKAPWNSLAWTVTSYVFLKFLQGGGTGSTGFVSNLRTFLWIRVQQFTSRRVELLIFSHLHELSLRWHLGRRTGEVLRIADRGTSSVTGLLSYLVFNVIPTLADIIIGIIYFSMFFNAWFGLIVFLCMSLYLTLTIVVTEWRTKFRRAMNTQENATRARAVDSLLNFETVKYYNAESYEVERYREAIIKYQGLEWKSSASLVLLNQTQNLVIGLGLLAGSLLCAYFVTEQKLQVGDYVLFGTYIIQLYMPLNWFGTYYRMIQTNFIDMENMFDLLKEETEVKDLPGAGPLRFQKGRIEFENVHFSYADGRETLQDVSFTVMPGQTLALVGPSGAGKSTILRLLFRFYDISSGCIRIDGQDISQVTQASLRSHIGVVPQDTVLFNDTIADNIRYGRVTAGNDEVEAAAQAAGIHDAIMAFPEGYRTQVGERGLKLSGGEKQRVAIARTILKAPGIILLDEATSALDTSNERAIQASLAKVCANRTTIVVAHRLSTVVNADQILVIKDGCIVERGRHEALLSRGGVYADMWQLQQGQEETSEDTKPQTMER
Myeloid diff 2: promotes myeloid progenitor differentiation; AID 624256; ER-HoxA9 myeloid progenitors, lysozyme-GFP differentiation, flow cytometry; hit rate 1% among 360,000; calls only at 10 µM;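 active = normalized GFP-positive differentiation at or above the plate's own cutoff, the solvent-only control mean plus 3 SD; inconclusive = no clear call, values can overlap the other calls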;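 also: cells exposed to compound for four days before flow analysis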
Exocytosis inh: lytic granule exocytosis inhibition. TALL-104 LAMP-1 surface exposure, flow cytometry; cells stimulated with thapsigargin and PMA. inhibition, % at 10 µM. hit rate 0.66% among 360,000;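 active = inhibition above about 55%, limit read from the data; inconclusive = no clear call, values can overlap the other calls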
ABCB6 inh CP1: blocks the human ABCB6 transporter | shares compounds with ABCB6 inh 2 | K562-ABCB6 porphyrin accumulation, flow cytometry, 1 h; stronger effect = lower value | ratio response (% of DMSO), % at 10 µM | 700 tested, under 10 active;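 active = repeat-averaged ratio response below 75% of DMSO, the collection mean minus 3 SD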;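 also: median porphyrin fluorescence at 575 nm with 488 nm excitation from mitochondria; lower ratio means less porphyrin signal so ABCB6 inhibition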
* hit, by the source's call; i = inactive; ? = inconclusive; · = no result given. Hits are enriched below; roughly 1.8% of the tested compounds scored in any of these assays.

SMILES | ABCB6 inh 2 | Myeloid diff 2 | Exocytosis inh | ABCB6 inh CP1
Cc1c(C(=O)N(Cc2ccccc2)Cc2cccs2)cnn1-c1ccc(Cl)cc1 | 14* | i | 2 | 100
COc1ccc(Cc2nnc(NC(=O)C3CCCO3)s2)cc1 (centres undefined) | 96 | i | 2 | ·
COCCCNC(=O)c1cccc2c(-c3ccnn3C)coc12 | 100 | i | 13 | ·
NC(=O)CSc1nnc(Cn2c(=O)sc3ccccc32)n1-c1cccc(Cl)c1 | 66* | i | 5 | 99
Cc1cc(N2C(=O)CC(Cc3ccccc3)C2=O)no1 (centres undefined) | 72* | i | -4 | 101
COc1cc(/C=C/C=C2/CC/C(=C/C=C/c3ccc(O)c(OC)c3)C2=O)ccc1O | 386 | · | 26 | ·
COc1ccc(-c2cnc(N)nc2-c2ccc(OC)cc2O)cc1 | 73* | i | 5 | 98
Cc1noc(C)c1CSCC(=O)Nc1ccccc1N1CCCC1 | 97 | i | 1 | ·
Nc1ncnc2c1ncn2[C@@H]1O[C@H](C(=O)Nc2ccc(Oc3ccccc3)nc2)[C@@H](O)[C@H]1O | 104 | i | -2 | ·
CNC(=O)c1cc(Nc2nnc(-c3ccc(C)c(S(N)(=O)=O)c3)c3ccccc23)ccc1OC | 74* | i | 4 | 101
CCOc1ccc(NC(=O)CSc2nc3ccsc3c(=O)n2Cc2ccc(C(=O)O)cc2)cc1 | 100 | i | 1 | ·
O=C(CSc1nnc(-c2ccc(F)cc2)o1)N1CCN(C(=O)c2ccco2)CC1 | 89 | ? | -3 | ·
O=C(COc1cccc(C(F)(F)F)c1)Nc1ccc(S(=O)(=O)N2CCCC2)cc1 | 60* | i | 9 | 102
CC1=C(C(=O)OCc2ccccc2)C(c2ccc([N+](=O)[O-])cc2)NC(=O)N1CCCCCC(=O)O (centres undefined) | 100 | i | 4 | ·
CN1C(=O)N(CC(=O)Nc2ccc3c(c2)OCO3)C(=O)C12CCCCC2 | 97 | i | -2 | ·
O=C(N/N=C1\SCC(=O)N1CCc1ccccc1)c1cccs1 | 102 | i | -1 | ·
COc1ccc(NC(=O)CC2C(=O)N(Cc3ccccc3)C(=S)N2CCN2CCOCC2)cc1 (centres undefined) | 100 | i | -5 | ·
Cc1nc2c(C(=O)NCCC(C)C)c[nH]n2c(=O)c1Cc1ccccc1F | 102 | i | -2 | 100
O=C(NC1CCN(Cc2ccccc2)CC1)c1cccc(S(=O)(=O)Nc2ccc(SC(F)F)cc2)c1 | 92 | i | -8 | ·
CC1(C(=O)NS(=O)(=O)c2cccs2)CCN1C(=O)c1ccco1 (centres undefined) | 96 | i | 1 | ·
Cc1cc(C)cc(CC(=O)N2CCC2(C)C(=O)NS(=O)(=O)c2cccc(OC(F)F)c2)c1 (centres undefined) | 95 | i | 2 | 99
O=C(CN1C(=O)c2cccc3cccc1c23)N1CCN(c2ccc(F)cc2)CC1 | 60* | i | -4 | 104
CNC[C@@H]1Oc2cc(Br)ccc2S(=O)(=O)N([C@H](C)CO)C[C@@H]1C | 102 | i | 0 | ·
Cc1cccc(NC(=S)N(CCN(C)C)C(C)c2cccnc2)c1 (centres undefined) | 92 | i | -5 | ·
COc1ccccc1NC(=O)c1cccnc1 | 94 | i | -3 | ·
SMILES | ABCB6 inh 2 | Myeloid diff 2 | Exocytosis inh | ABCB6 inh CP1
Cc1cc(C(C)(C)C)oc1C(=O)N(CC(=O)NC1CCCC1)Cc1ccccc1 | 99 | i | 2 | ·
Cc1ccc(Nc2nnc(-c3ccncc3)s2)c(Br)c1 | 101 | i | 5 | ·
Fc1ccc(-c2nc3c4ccccc4ccn3c2Cc2cccc(Cl)c2)cc1 | 109 | i | -8 | ·
O=c1c(C(c2ccc(Br)cc2)c2c(O)nc3n(c2=O)CCS3)c(O)nc2n1CCS2 | 74* | i | 1 | 102
COc1ccc(OC)c(S(=O)(=O)N2CCC(C(=O)NCc3ccccn3)CC2)c1 | 73* | i | -20 | 96
CC1(C)Oc2ccc3ccc(=O)oc3c2C[C@H]1O | 68* | i | -3 | 94
Cc1ccc(-c2nnc(N)s2)cc1 | 69* | i | 7 | 103
Cc1ccc(S(=O)(=O)Nc2ccccc2F)cc1C(=O)NNC(=O)c1ccccc1O | 92 | i | 0 | ·
COCCN1C(=O)CSCC1(C)C(=O)Nc1c(C)cccc1C (centres undefined) | · | i | -4 | ·
O=C(c1ccco1)N1CCC(c2nc3c(nnn3Cc3ccc(F)cc3)c(=O)[nH]2)CC1 | 98 | i | 3 | 100
C=C(C)Cn1c2ccc(NC(=O)CCOCC)cc2c(=O)n1C | 99 | i | 0 | ·
COc1cc(CNc2ccc(S(N)(=O)=O)cc2)ccc1OCc1ccccc1F | 98 | i | -6 | ·
COCc1cc(=O)[nH]c(/N=C(\N)Nc2cccc(Cl)c2)n1 | 99 | i | 1 | ·
N#CCCSCc1ccc(C(=O)O)o1 | 68* | i | 1 | 99
C(=N\Nc1nc2ccccc2[nH]1)/c1ccc2c(c1)OCO2 | 96 | i | -2 | ·
COc1ccc(CC(=O)NCc2cccc(Cl)c2)cc1S(=O)(=O)N1CCOCC1 | 94 | i | 4 | ·
